Screens as filed in PubChem.
A selection: hits, their analogues and other compounds. The true share with any hit is near 9.2%.
ELG1 repair inh = blocks ELG1-dependent DNA repair in HEK293T cells; HEK293T ELG1-luciferase reporter, luminescence, 16 h; DNA damage induced by 5-fluorouridine; Potency, µM (highest dose often 46.1 µM), inactives show top-dose activity change, negative = inhibition, hits mostly inhibitors; 330,000 compounds, 2.3% hits; AID 504467; note: % is set by controls: 0 for no effect and ±100 for the full control effect; nearly all actives have a fitted effect of over 55% in size
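Luminescence from the luciferase reporter, measured 30 min after ONE-Glo reagent at room temperature, was the read-out. Beforehand, 2,000 cells per well were exposed for 16 hr at 37 °C to 5-fluorouridine together with compound or vehicle.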
NPC1 promoter act = NPC1 promoter activation. 320,000 compounds, 2.4% hits. Potency, µM (doses to about 9.22 µM), inactives show at the top dose activation, most hits filed as activators. Huh7 NPC1 promoter luciferase reporter, 24 h. AID 485313; note: % of control where 0% means no effect; nearly all actives have a fitted effect of over 60% in size
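Cells: Huh7 expressing luciferase under the NPC1 promoter, 1500/well. Seeded 2 h, compound added, incubated 24 h at 37 °C. Luciferase reagent, 10 min ambient, then luminescence.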
FLuc counter = counter-screen for miR-21 project: firefly luciferase inhibitors or activators; P08659; purified FLuc, Km substrates, luminescence inhibition; Potency, µM (top dose mostly 57.5 µM), for the others: at the highest dose activity change, negative = inhibition, usual class: inhibitors; 360,000 compounds, 6.9% hits; AID 588342;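 note: plate controls were vehicle for no effect and reference inhibitor for full effect; nearly all actives have a fitted effect of over 55% in size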
Target sequence (P08659 whole entry, looked up): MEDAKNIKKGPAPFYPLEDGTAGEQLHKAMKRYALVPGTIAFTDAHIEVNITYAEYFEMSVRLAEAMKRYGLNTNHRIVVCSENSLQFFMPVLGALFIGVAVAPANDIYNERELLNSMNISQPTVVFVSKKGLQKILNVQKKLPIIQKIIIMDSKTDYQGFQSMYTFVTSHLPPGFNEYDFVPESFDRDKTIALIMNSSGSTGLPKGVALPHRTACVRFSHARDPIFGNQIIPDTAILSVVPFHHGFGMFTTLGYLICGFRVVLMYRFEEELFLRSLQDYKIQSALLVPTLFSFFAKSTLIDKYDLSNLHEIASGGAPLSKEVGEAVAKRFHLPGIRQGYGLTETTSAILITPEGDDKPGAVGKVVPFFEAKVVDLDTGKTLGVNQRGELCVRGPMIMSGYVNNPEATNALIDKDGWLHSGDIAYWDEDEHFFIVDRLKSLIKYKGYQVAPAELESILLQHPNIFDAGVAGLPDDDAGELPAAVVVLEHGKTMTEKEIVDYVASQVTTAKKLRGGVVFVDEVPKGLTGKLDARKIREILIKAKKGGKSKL
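Purified P. pyralis luciferase (10nM final) with 10uM D-luciferin and 10uM ATP (Km levels) in 50mM Tris acetate pH 7.5, 10mM Mg acetate, 0.01% Tween-20, 0.05% BSA; qHTS 6-point titration, ~60 µM downward; luminescence read.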
SMN2 splice enh = enhancers of SMN2 splice variant expression; HEK293 SMN2-luciferase splicing reporter, luminescence, 30-36 h; AID 1458; Potency, µM (doses to about 46.1 µM), inactives show at the top dose activity change, positive = activation, hits mostly activators; 210,000 compounds, 2.8% hits; note: % of control where 0% means no effect; nearly all actives have a fitted effect of over 55% in size
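HEK293 cells carry an SMN2 […]–luciferase reporter in which exon 7 inclusion puts luciferase in frame. Cells were plated 10-12 h before compound addition, then incubated 30-36 h at 37C. ONE-Glo luminescence was read; sodium butyrate at 4.5 mM final served as control.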
Rab9 promoter act = activates the Rab9 promoter; Potency, µM (top dose mostly 9.22 µM), for the others: at the top dose activation, negative = inhibition, actives largely listed as activators; Huh7 Rab9 promoter-luciferase reporter, luminescence, 24 h; 320,000 compounds, 2.8% hits; note: % of control where 0% means no effect; nearly all actives have a fitted effect of over 60% in size
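Huh7 cells stably carrying a Rab9 promoter-luciferase reporter, 1500 cells per well in OP-MEM I with 10% FBS, treated with compound 24 hours at 37C. Luciferase activity read by luminescence after 10 minutes with Amplite reagent.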
ELG1 genotox = induces genotoxicity in HEK293T cells with luciferase-tagged ELG1. HEK293T ELG1-luciferase reporter, luminescence, 16 h. Potency, µM (top dose mostly 46 µM), inactives show top-dose activity change, positive = activation, hits mostly activators. 330,000 compounds, 1.3% hits. AID 504466; note: % of control where 0% means no effect; nearly all actives have a fitted effect of over 60% in size
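Genotoxicity was scored as increased ELG1-luciferase reporter signal, measured by ONE-Glo luminescence (30 min, room temperature). Compound or vehicle exposure of the HEK293T reporter cells lasted 16 hr at 37°C.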
Active calls of the source: *; ? = inconclusive; · = no result given; [ ] = remark or other dose. Calls come from the whole dose curve; as a rule, active = well fitted curve in the direction sought with a large enough effect; inconclusive = small, poorly fitted or top-dose-only effect, or another doubt; inactive = no such curve, though single readings can be large; an effect the other way counts as inactive or inconclusive. Potency is the fitted concentration of half-maximal effect.

SMILES	ELG1 repair inh	NPC1 promoter act	FLuc counter	SMN2 splice enh	Rab9 promoter act	ELG1 genotox
Cc1ccc2c(c1)C(=O)C(=O)N2Cc1ccc(OC(C)C)cc1	·	·	-9%	-14%	·	·
CCC(CC)C(=O)N1CCc2cc(OC)c(OC)cc2C1COc1ccc2c(C)cc(=O)oc2c1 (stereo unspecified)	·	·	3%	8%	·	·
CCC(=O)Nc1cccc(-c2nc3ncccc3o2)c1C	3%	-1%	2%	·	-2%	4%
O=C(NC(=S)Nc1cccnc1Cl)c1ccc(Cl)cc1	?	?	17µM*	·	?	?
Cc1ccc(N2C(=NC(=O)c3ccccc3)SC3CS(=O)(=O)CC32)cc1 (stereo unspecified)	16%	1%	4%	·	-2%	1%
Cn1nc(-c2ccccc2F)c2cc(C(=O)NCc3ccc(Cl)cc3)sc21	·	·	-6%	6%	·	·
COC(=O)c1cccc(NC(N)=S)c1	-8%	1%	-2%	-4%	-15%	-2%
CCC(CC)C(=O)N1CCCC(c2nc(-c3cccs3)no2)C1 (stereo unspecified)	9%	11%	2%[2.3 µM]	14%	4%	-5%
COc1ccc(/C(O)=C/c2nc3ccc(C(=O)NCCc4cccc(C)c4)cc3[nH]c2=O)cc1OC	3.3µM*	0%	4%	18%	-11%	-8%
O=C(O)c1ccc2c(c1)C(=O)/C(=C\c1ccco1)C2=O	-4%	-1%	9.5µM*	3%	0%	1%
COc1ccc(C)cc1NC(=O)c1ccc2c(c1)CCN2S(=O)(=O)c1ccc(Cl)cc1	·	·	-2%	4%	·	·
COc1ccc(/C=C/C(=O)c2ccc(OC)cc2OC)c(OC)c1	?	17%	19µM*	·	9%	1%
CCc1ccc2nc(SCC(=O)N3CC(=O)Nc4ccccc43)c(C#N)cc2c1	?	-11%	-1%	26%	-5%	10%
COC(=O)C1CCCCN1C(=O)c1cc(COc2cccc3cccnc23)on1 (stereo unspecified)	-4%	-4%	0%	·	-1%	-6%
CN(C)S(=O)(=O)c1cccc(NC(=O)C2CCN(S(=O)(=O)c3cccs3)CC2)c1	21µM*	·	·	·	·	-8%
CCc1ccc(OCc2cc(=O)n3c4c(sc3n2)CCCC4)cc1	·	·	?	-3%	·	·
Cc1ccc(/C=C/C(=O)c2ccc(N3CCOCC3)cc2)s1	?	?	0.34µM*	22µM*	?	9%
CCCCN(C(=O)C1CCCC1)C1CCS(=O)(=O)C1 (stereo unspecified)	13%	-3%	0%	·	0%	0%
COc1ccc(CNC(=O)Nc2cccc(C)c2)cc1	?	3.2µM*	?	20%	4µM*	?
O=C(Cc1ccccc1)n1nc(-c2ccco2)nc1SCc1ccccc1	?	24%	17µM*	11%	15%	?
Cc1cc(=S)nc(-c2ccccn2)[nH]1	?	0%	-3%	·	-1%	3%
COc1cccc(CNC(=O)CCCn2ncn3c(cc4occc43)c2=O)c1OC	·	·	-9%	-3%	·	·
Cc1onc(-c2ccccc2)c1C(=O)NC(=S)NNC(=O)c1cc(-c2ccc(F)cc2)n[nH]1	?	1%	15µM*	·	-2%	-9%
CC1CCN(S(=O)(=O)N2CCC(C(=O)NCCc3ccccc3)CC2)CC1	4%	2%	-1%	·	4%	-3%
Nc1nc(Nc2ccccc2F)sc1C(=O)c1ccccc1	?	?	6µM*	·	0.71µM*	?
COc1ccc(C(=O)NC23CC4CC(CC(C4)C2)C3)cc1	?	2%	7.6µM*	·	18%	4%
CCc1ccc(OCC(=O)NC2CCCCC2)c(Br)c1	12%	-2%	3%	·	5%	8%
CC(=O)c1ccc(N2CCN(C(=O)C3CCN(S(=O)(=O)Cc4ccccc4)CC3)CC2)cc1	18µM*	1%	-4%	·	8%	-6%
